# In all, about 390,000 compounds went through this assay and about 1,400 (0.36%) were called active. Not shown: some 2% with an inconclusive outcome. Many of the other results were omitted from the sample, so actives are more common in it than they were. A number with no mark means an inactive call. Calls follow the shape of the dose curve; as a rule, active = well fitted inhibition curve with a large enough effect; inconclusive = small, poorly fitted or top-dose-only effect; inactive = no such curve, though single readings can be large or run the other way.
# Target: Flap endonuclease 1 (Homo sapiens) (UniProt P39748)
# Experiment: qHTS Assay for the Inhibitors of Human Flap endonuclease 1 (FEN1). Also: nearly all actives have a fitted effect of over 65% in size.
# Details: Recombinant FEN1 flap cleavage, fluorescence, 15 min; series mostly up to 114 µM; activity change, negative = inhibition: at the top concentration
# Description: The major human flap endonuclease FEN1 is an efficient structure-specific enzyme that recognizes and cleaves a 5'-unannealed DNA flap. It belongs to the RAD2 family nucleases, which are involved in DNA metabolism and are highly conserved in prokaryotes and eukaryotes. FEN1 is a key enzyme in DNA replication, repair and maintenance of genomic stability. 5'-flap removal by FEN1 is critical for Okazaki fragment processing during lagging strand DNA synthesis, long-patch base excision repair (LP BER), and regulating or facilitating recombination events. […] Deletion of the yeast FEN1 gene, i.e. rad27, results in an increased frequency of short DNA (3-32 bp) repeats, micro- and mini-satellite formation, trinucleotide repeat expansion, spontaneous recombination events, and a severe growth defect in association with cell cycle arrest in late S/G2 phase. […] Cells from fen1-/- blastocysts show increased apoptotic cell death after ionizing radiation treatment, and chicken cells lacking the fen1 gene are hypersensitive to DNA alkylating agents, e.g. methylmethane sulfonate (MMS) and N-methyl-N'-nitro-N-nitrosoguanidine (MNNG), as well as hydrogen peroxide.
# NIH Chemical Genomics Center [NCGC]
# NIH Molecular Libraries Probe Centers Network [MLPCN]
# Assay Submitter (PI): David Wilson, National Institute of Aging
# Three uL of reagents (buffer in column 3 and 4 as negative control and 10 nM FEN1 in columns 1, 2, and 5-48) were dispensed into 1,536-well black solid-bottomed plate. Compounds (23 nL) were transferred via Kalypsys pin tool equipped with 1536-pin array (10 nL slotted pins, V&P Scientific, San Diego, CA). The plates were then incubated for 15 min at room temperature, and 1 uL substrate (50 nM final concentration) were added to start the reaction read twice at 0 min read and 15 min on ViewLux reader. Throughout the screen, reagent bottle and all liquid lines were chilled and made light-tight to minimize reagent degradation. All screening operations were performed on a fully integrated robotic system (Kalypsys, San Diego, CA) containing one RX-130 and two RX-90 anthropomorphic robotic arms (Staubli, Duncan, SC). Library plates were screened starting from the lowest and proceeding to the highest concentration, and a "double-dipping" step of the highest concentration was required to access higher concentrations of compounds. Vehicle-only plates, with DMSO being pin-transferred to the entire column 5-48 compound area, were inserted uniformly at the beginning and the end of each library in order to monitor for and record any shifts in the background, which can be affected by reagent dispensers or loss in enzyme activity overtime. Screening data was corrected, normalized, and concentration-effect relationships were derived by using publicly-available curve fitting algorithms developed in-house (http://ncgc.nih.gov/pub/openhts). A four parameter Hill equation was fitted to the concentration-response data by minimizing the residual error between the modeled and observed responses.
# % is scaled to controls: 0 for no effect and ±100 for the full control effect; potency is read from the fitted curve at half-maximal effect.
# Flap endonuclease 1 (Homo sapiens), sequence (P39748 whole entry, looked up): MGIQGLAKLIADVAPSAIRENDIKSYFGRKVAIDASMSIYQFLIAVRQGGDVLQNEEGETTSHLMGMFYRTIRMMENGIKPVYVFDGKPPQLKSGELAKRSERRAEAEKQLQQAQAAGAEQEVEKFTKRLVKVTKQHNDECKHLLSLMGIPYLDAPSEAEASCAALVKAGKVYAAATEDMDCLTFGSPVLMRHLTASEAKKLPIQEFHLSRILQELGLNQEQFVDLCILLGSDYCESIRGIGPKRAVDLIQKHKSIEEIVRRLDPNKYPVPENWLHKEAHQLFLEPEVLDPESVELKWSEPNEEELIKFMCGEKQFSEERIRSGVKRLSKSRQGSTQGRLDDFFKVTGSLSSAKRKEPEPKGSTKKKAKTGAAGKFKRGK
SMILES,"activity change, negative = inhibition [%]",Potency
CCOC(=O)c1[nH]c2ccc(OC)cc2c1NC(=O)N1CCOCC1,-2.89,–
CCOc1n[nH]c(-c2ccccc2)n1,-2.51,–
Cc1csc(NCC(=O)c2c[nH]c3ccccc23)n1,-13.2,–
Cc1cc[n+](C2CCCCC2)cc1,1.59,–
CN(C(=O)CSc1nc2ccc(NC(=O)COc3ccccc3)cc2s1)c1ccccc1,3.32,–
O=[N+]([O-])c1ccc(/C=C/c2ccc3cccnc3c2)cc1,-2.17,–
O=C1C[C@H]2C=CCc3cccc(c32)CN1Cc1ccccc1,-2.58,–
COc1ccccc1CNC(=O)C(=O)NCC(c1ccco1)S(=O)(=O)c1ccc(F)cc1 (configuration not stated),11.7,–
O=C(NCCSc1ccccc1)c1ccco1,-3.87,–
O=C(Nc1ccc(N2CCOCC2)cc1)c1ccc(-c2ccccc2[N+](=O)[O-])o1,-16,–
COc1cc2nc(Cl)nc(NC3CC3)c2cc1OC,-7,–
CCc1ccc(NC(=O)c2sc3nc4c(cc3c2N)CN(CC)CC4)cc1,-7.99,–
CN(C)CCNC(=O)c1ccc(Cl)c2cc3ccccc3nc12,–,11.2 µM (active)
O=C(NCCc1ccccc1)c1ccc2c(c1)N(Cc1ccccc1)C(=O)c1ccccc1S2(=O)=O,-10.8,–
CCC1(C)Cc2c(sc3[nH]c(=S)n(Cc4ccccc4)c(=O)c23)CO1 (configuration not stated),-2.77,–
CCC(=C/c1sc2ccc3ccccc3c2[n+]1C)/C=C1\Sc2ccc3ccccc3c2N1C,–,12.6 µM (active)
CC(C)(C(=O)NO)c1ccccc1,-6.25,–
CCCCC(CCCC)c1ccc(C=Nc2ccc(/C=C/c3ccnc4ccccc34)cc2)cc1,-8.04,–
O=C(COC(=O)c1ccc(O)cc1O)NC(=O)c1ccccc1,-0.462,–
COc1ccc(Cn2c(=O)[nH]c3cc(C(=O)N4CCN(C(=O)c5ccco5)CC4)ccc3c2=O)cc1,-29.9,–
Cn1nnc2c(N3CCN(c4ccccc4)CC3)ncnc21,-13.6,–
CC1CCCN(C(=O)c2cc(-c3ccco3)nc3ccccc23)C1 (configuration not stated),3.33,–
Cc1csc[n+]1CCC1CCCCC1,3.23,–
Clc1cccc[n+]1CCCC[n+]1ccccc1Cl,–,79.4 µM (active)
O=C1C(Cl)=C(Oc2ccccc2)C(=O)c2ccccc21,–,56.2 µM (active)
CCOC(=O)C1CCN(C(c2ccc(F)cc2)c2sc3nc(-c4ccco4)nn3c2O)CC1 (configuration not stated),19.6,–

SMILES,"activity change, negative = inhibition [%]",Potency
O=C(COC(=O)c1ccccc1OCCOc1ccccc1)Nc1cccc(Br)c1,8.01,–
COc1cccc(OC)c1C(=O)Nc1ccc2c(c1)n(C)c(=O)n2C,3.61,–
CCOc1ccc(NC(=O)CSc2nnc3c(n2)[nH]c2ccc(S(=O)(=O)N4CCOCC4)cc23)cc1,-18,–
C#CCOCCOCCOCCNc1nc(N2CCN(C(=O)CCCCCCCCCCNC(=O)Cn3cc(CCCCCN)nn3)CC2)nc(N2CCN(C(=O)CCCCCCCCCCNC(=O)[C@H](CO)n3cc(CCCSC)nn3)CC2)n1,–,39.8 µM (active)
COc1c(O)cc2oc(-c3ccc(O)c(O)c3)cc(=O)c2c1O,–,17.8 µM (active)
Cc1ccc(-c2nnc(SCC(=O)NCc3ccccc3)nc2-c2ccc(C)cc2)cc1,-14.6,–
O=C(c1ccc2c(=O)n(Cc3ccco3)c(=S)[nH]c2c1)N1CCCC1,5.1,–
O=C1NC(c2ccc(-c3ccccc3[N+](=O)[O-])o2)C(C(=O)c2ccc(Cl)cc2)C(O)(C(F)(F)F)N1 (configuration not stated),-22.5,–
C=CCNC(=O)c1ccc2nc(-c3ccco3)c(-c3ccco3)nc2c1,-23.2,–
OCC(O)C(O)C(O)C(O)C=Nc1ccc(/C=C/c2ccnc3ccccc23)cc1 (configuration not stated),5.86,–
CCN(CC)N=Nc1cccc(NC(C)=O)c1,–,89.1 µM (active)
Nc1ccccc1SC(C[N+](=O)[O-])c1ccccc1 (configuration not stated),–,15.8 µM (active)
O=C1CSC(=S)N1/N=C/c1ccc(O)c([N+](=O)[O-])c1,–,28.2 µM (active)
Cc1ccc(C(=O)O)cc1-c1ccc(/C=C2\SC(=O)N(CC(=O)Nc3ccc4c(c3)OCO4)C2=O)o1,–,39.8 µM (active)
Cc1ccc(Nc2nnc(-c3ccc(C)c(S(=O)(=O)N4CCCCC4)c3)c3ccccc23)cc1,-20.8,–
O=C1c2ccccc2C(=O)N1c1ccc(S(=O)(=O)N2CCOCC2)c2ccccc12,-19.7,–
CCC(C)N(c1ccc(/C=C/c2ccnc3ccccc23)cc1)C(C)CC (configuration not stated),-22.3,–
CCOC(=O)COc1cc(OCC(=O)OCC)c2c(=O)cc(-c3ccccc3)oc2c1,5.91,–
O=C1CCC[C@@H]2C[C@@]3(C[C@@H]4CCN1[C@H]24)Nc1ccccc1NC3=NCc1ccccc1,-1.02,–
Cc1cc(-c2n[nH]c(=S)n2/N=C/C(Br)=C/c2ccccc2)n[nH]1,-9.91,–
CCOc1ccc(NC(=O)c2ncoc2-c2ccco2)cc1,-10.3,–
CN(C)c1ccc(/C=C/c2sc3ccccc3[n+]2C)cc1,–,50.1 µM (active)
CC(=O)Nc1ccc2nc(SCCOc3cc(C)cc(C)c3)sc2c1,11.5,–
COc1ccc(OC)c(NC(=O)Cc2cccs2)c1,-1.63,–
O=C(COc1ccccc1C(=O)Nc1ccccc1)Nc1cccc(F)c1,2.36,–
COc1ccc(CCNC(=O)C(=O)NCC(c2ccco2)S(=O)(=O)c2cccs2)cc1OC (configuration not stated),-4.25,–

# — PubChem BioAssay AID588795 (National Center for Advancing Translational Sciences (NCATS), 2011)
